Rows were chosen to be rich in hits. Some 3.6% of all compounds tested hit in one or more screens of this group.
Mdm2 MdmX PPI: human Mdm2/MdmX binding inhibition; SaOS-2 split-luciferase Mdm2/MdmX complementation, luminescence; inhibition, % at 8 µM; 3% of 330,000 active;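 active = inhibition of at least 50% at 8 µM in the primary screen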
Peg3 prom inh: reduces Peg3 promoter-driven luciferase expression in HeLa; HeLa PEG-Prom luciferase reporter, luminescence, overnight; inhibition, % at 20 µM; 1.7% of 360,000 active; AID 588405;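 active = inhibition of at least 50% at 20 µM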
LGR2 inh: blocks bursicon-induced cAMP signaling via Drosophila LGR2. AID 720647. 0.35% of 380,000 active. HEK293 LGR2, CRE-luciferase, bursicon-stimulated, 4 h. inhibition, % at 9.99 µM;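 active = drop in luminescence signal, shown as inhibition above about 50% in the replicate tests, limit read from the data, passing the limit was not always enough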;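 also: agonist challenge used bursicon conditioned medium at about half maximal strength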
KKLEB tox: counter-screen for CF NF-kB inhibitors: cytotoxicity; KKLEB CF airway cells viability, ATPlite luminescence, overnight; hits give low values; cells stimulated with P. aeruginosa culture filtrate; activity change (cytotoxicity), % at 5 µM; 0.36% of 360,000 active;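 active = corrected activity change at or below -50% at 5 µM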
HSP90 inh: HSP90 refolding inhibition in rabbit reticulocyte lysate; 0.91% of 290,000 active; inhibition, % at 5.6 µM; luciferase refolding luminescence, 3 h;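 active = inhibition above the screen-wide mean plus 3 SD, computed separately per campaign, cut at about 16% in these data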;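 also: inhibitors lower the luminescence because luciferase stays unfolded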
CF NFkB block: blocks PAF-induced NF-kB reporter in cystic fibrosis cells | KKLEB NF-kB-GFP reporter, GFP fluorescence overnight | inhibition, % at 5 µM | 0.86% of 360,000 active | AID 588850;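 active = at least 50% inhibition at 5 µM, scaled per plate between neutral and stimulator controls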;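 also: PAF is a Pseudomonas aeruginosa culture filtrate used as stimulus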
Mdm2-MdmX conf: human Mdm2/MdmX binding inhibition, confirmed | shares compounds with Mdm2 MdmX PPI | luminescent assay | inhibition, % at 8 µM | 55% of 10,000 active | AID 489028; in the data active = inhibition above about 40%
FLuc counter: inhibits full-length luciferase, flagging false Mdm2/MdmX hits; shares compounds with Mdm2 MdmX PPI; SaOS-2 full-length luciferase counterscreen, luminescence; inhibition, % at 8 µM; 77% of 6,200 active; AID 504607;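 active = mean inhibition at 8 µM reaching about 37%, which flags the compound as non-specific, limit read from the data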;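 also: p53-null SaOS-2 cells with luciferase driven by a doxycycline-inducible promoter; compound on cells about two nights before reading with doxycycline added after day one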
Hits are given with their value; n = inactive; x = no result given.

SMILES | Mdm2 MdmX PPI | Peg3 prom inh | LGR2 inh | KKLEB tox | HSP90 inh | CF NFkB block | Mdm2-MdmX conf | others
CC(=O)n1cc(Nc2ccc([N+](=O)[O-])cc2)c2ccccc21 | n | n | n | n | n | n | x
CN(Cc1ccccc1)Cc1c(O)ccc2ccccc12 | n | n | n | n | n | n | x
CC(=O)N(C)C[C@H]1Oc2ncc(-c3ccc(C#N)cc3)cc2C(=O)N([C@H](C)CO)C[C@@H]1C | x | x | n | x | x | x | x
COc1cc(C#Cc2c(C=O)n(C)c3ccccc23)cc(OC)c1 | 65.6 | n | n | n | x | n | n | FLuc counter=77.8
CCC1=Nc2cc(C(=O)NCC3CCCO3)ccc2Sc2ccc(Cl)cc21 (stereo not drawn) | 64.7 | n | n | n | n | n | 55.0 | FLuc counter=44.8
O=C(NCc1cccc(OC(F)(F)F)c1)c1cccc2c1C(=O)c1ccc(-c3ccc(F)cc3OCc3ccccc3)cc1S2(=O)=O | n | n | n | n | x | n | x
COc1cc(CC(=O)N2CCc3ccccc32)cc(OC)c1OC | n | n | x | n | n | n | x
Clc1ccccc1OCc1nnc(-c2ccccc2Br)o1 | n | n | x | n | n | n | x
C[C@H](CO)N1C[C@H](C)[C@@H](CN(C)S(=O)(=O)c2cn(C)cn2)Oc2c(NC(=O)NC3CCCCC3)cccc2C1=O | x | x | n | x | x | x | x
Cc1nn(C)c(C)c1/C=N/N=C1\CCC2C3CCc4cc(O)ccc4C3CCC12C (stereo not drawn) | 57.1 | n | x | n | n | n | n
Cc1ccc2[nH]c(=O)c(CN(Cc3cccs3)Cc3nnnn3Cc3ccccc3)cc2c1 | n | n | n | n | n | n | n
O=C(CN1C(=O)c2ccccc2S1(=O)=O)c1ccc(OC(F)F)cc1 | 50.4 | 56.1 | x | n | n | n | 72.2 | FLuc counter=76.0
C=C[C@@H]1c2cc(C)ccc2N(S(=O)(=O)c2ccc(C)cc2)[C@H](c2ccc(OC(C)=O)cc2)C1(C#N)C#N | 72 | n | n | n | x | n | 65 | FLuc counter=72
O=C(Oc1ccc2c(c1)OCO2)c1cc2c(s1)CCC2 | 97 | n | x | n | n | n | 78 | FLuc counter=n
NC(N)=NN=C1CCCCCCCCCCC1 | 60 | n | x | n | n | n | 43 | FLuc counter=58
COc1ccc(C(=O)O/N=C(\N)c2ccncc2)cc1OC | n | n | n | n | n | n | x
CC[C@H]1CC2CN3CCc4c([nH]c5c([C@H]6C[C@H]7[C@H](CC)CN(C)[C@@H](Cc8c6[nH]c6ccccc86)[C@H]7C(=O)OC)c(OC)ccc45)C(C(=O)OC)(C2)C13 | 93 | x | x | x | x | x | 83 | FLuc counter=37
O=C(Oc1c(-c2ccccc2)oc2ccccc2c1=O)c1ccccc1 | 84.9 | n | n | n | n | n | 61.4 | FLuc counter=n
CCOC(=O)/C=c1\s/c(=C\c2c(OC)ccc3ccccc23)c(=O)n1CC(=O)NCC1CCCO1 (stereo not drawn) | 63 | n | n | n | n | n | 65 | FLuc counter=77
CSc1c(CC(=O)Nc2ccccc2Cl)n(Cc2ccccc2)c2ccccc12 | 58.3 | n | x | n | n | n | n
C[C@@H]1CN([C@H](C)CO)C(=O)c2cc(NC(=O)NC3CCCCC3)ccc2O[C@@H](C)CCCCO[C@@H]1CN(C)C(=O)C1CCCCC1 | x | x | n | x | x | x | x
C/C(=N\NC(=O)COc1ccccc1-c1ccccc1)c1ccccn1 | 86.2 | n | n | n | n | n | 72.1 | FLuc counter=51.0
COc1ccc(C)cc1NC(=O)Nc1ccc(Br)cn1 | n | n | x | n | n | n | x
COc1ccc(CNC(=O)Cn2ncn3c(cc4ccccc43)c2=O)cc1 | 67 | n | n | n | n | n | n
N#C/C(N=Nc1ccccc1O)=N\Nc1ccccc1O | 82 | 67 | n | n | x | n | 94 | FLuc counter=n
SMILES | Mdm2 MdmX PPI | Peg3 prom inh | LGR2 inh | KKLEB tox | HSP90 inh | CF NFkB block | Mdm2-MdmX conf | others
CC(C)C(=O)N1CCN(c2ccc(NC(=O)c3ccc(Br)o3)cc2)CC1 | n | n | x | n | n | n | x
CC[C@]12c3[nH]c4ccc(OC)cc4c3CCN1C(=O)C(CC(=O)NC/C=C(\C)CCC=C(C)C)C[C@@H]2C(=O)N1CCN(C(=O)C2CC2)CC1 (stereo partly drawn) | n | n | n | n | x | n | x
Cc1ccnc(NC(c2ccccn2)c2c(C)[nH]c3ccccc23)c1 (stereo not drawn) | n | n | n | n | n | n | x
COc1ccc(N=Nc2ccc(O)c3ncccc23)cc1 | 77 | n | n | n | n | n | 84 | FLuc counter=n
C[C@@H]1CN([C@@H](C)CO)S(=O)(=O)c2ccc(C3=CCCC3)cc2O[C@@H]1CN(C)C(=O)c1cccnc1 | x | x | n | x | x | x | x
c1ccc2c(C[C@@H]3CNCCN3CCCCC3CCCCC3)cccc2c1 | n | n | x | n | x | n | x
Cc1ccc2[nH]c(C(=O)N/N=C/c3ccccc3O)c(C)c2c1 | 59 | n | n | n | n | n | 78 | FLuc counter=n
Cc1ccc(C2=NN(C(=O)CCl)C(c3cccs3)C2)o1 (stereo not drawn) | 100.2 | 60.1 | n | n | n | n | 100.0 | FLuc counter=50.8
Cc1c(Cl)cccc1Nc1nc(NCCO)c2ccccc2n1 | n | n | n | n | n | n | x
COc1ccccc1C(=O)Nc1ccc(S(=O)(=O)N2CCc3ccccc32)cc1 | n | n | n | n | n | n | x
COC(=O)CSc1nc(C)cc(C(F)(F)F)c1C#N | n | n | x | n | n | n | x
COc1ccc(CNC(=O)C(c2ccco2)N(Cc2cccs2)C(=O)Cc2cccs2)cc1 (stereo not drawn) | n | n | x | n | n | n | x
CCCC(=O)N1CC2(CN(C)C2)c2c(n(C)c3cc(OC)ccc23)[C@H]1CO | x | x | n | x | x | x | x
COc1cc(OC)cc(-c2c(-c3ccc(F)cc3)c3cc(-c4ccc(SC)cc4)ccc3n2C)c1 | 53.2 | n | n | n | x | n | n
O=C(NC1CCCCC1)c1cccc2c1C(=O)c1ccc(-c3ccc(OC(F)(F)F)cc3)cc1S2(=O)=O | 71 | n | n | n | x | n | n | FLuc counter=79
CN1CCN(CCOC2Cc3ccccc3Sc3ccc(Cl)cc32)CC1 (stereo not drawn) | 59.6 | n | n | n | n | n | n
CCOc1ccc(NC(=S)Nc2ccc(OCC)cc2)cc1 | n | n | n | n | n | n | x
Cc1ccc(S(=O)(=O)N(C)C[C@H]2Oc3ccc(NS(=O)(=O)c4ccc(F)cc4)cc3C(=O)N([C@H](C)CO)C[C@@H]2C)cc1 | x | x | n | x | x | x | x
Cc1c(C(=O)Nc2ccc(F)cc2)oc2ccc(S(=O)(=O)N3CCCC3)cc12 | n | n | n | n | n | n | x
